# Assay outcomes (PubChem)
# The list is not random: actives were taken first. Their share in the collection is about 2.5%.
# Cruzain noTriton – inhibitors of Trypanosoma cruzi cruzain without detergent; P25779; purified cruzain, Z-FR-AMC fluorescence, no detergent; Potency, µM, without a hit: max response, negative = inhibition, actives largely listed as inhibitors; hit rate 2.3% among 200,000;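 also: plate controls were enzyme without inhibitor for no effect and buffer without enzyme for full effect; nearly all actives have a fitted effect of over 40% in size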
# Target sequence (P25779 123-467 limits assumed): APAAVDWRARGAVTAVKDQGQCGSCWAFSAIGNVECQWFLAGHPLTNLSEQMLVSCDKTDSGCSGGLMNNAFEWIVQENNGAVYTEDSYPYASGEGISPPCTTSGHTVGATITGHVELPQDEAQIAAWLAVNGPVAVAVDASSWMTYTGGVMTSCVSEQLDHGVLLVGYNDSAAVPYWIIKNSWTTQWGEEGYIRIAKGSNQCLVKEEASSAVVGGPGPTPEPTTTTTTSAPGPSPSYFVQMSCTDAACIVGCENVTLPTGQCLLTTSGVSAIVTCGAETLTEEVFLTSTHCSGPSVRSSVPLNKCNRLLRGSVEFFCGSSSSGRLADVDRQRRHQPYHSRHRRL
#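 Purified cruzain at 1.5 nM, pre-incubated 15 min with compound at room temperature in 100 mM sodium acetate pH 5.5, 5 mM DTT, 0.00005% Triton X-100. Reaction started with 2 uM Z-FR-AMC; AMC fluorescence increase over 60 s gives rate.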
# Cruzain inh Det – blocks cruzain activity in presence of Triton detergent. purified cruzain, Z-FR-AMC fluorescence, 0.01% Triton. Potency, µM, for the others: max response, negative = inhibition, actives largely listed as inhibitors. hit rate 0.43% among 200,000. AID 1478;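 also: plate controls were neutral wells for no effect and buffer without enzyme for full effect; nearly all actives have a fitted effect of over 40% in size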
#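 Read-out: AMC fluorescence (360 nm excitation, 450 nm emission), four reads over 2 min, first-to-third difference used. Conditions: cruzain 1.5 nM, Z-FR-AMC 2 uM, pH 5.5 acetate, 5 mM DTT, 0.01% Triton X-100.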
# Numbers without * were called inactive; ? = inconclusive. Calls follow the shape of the dose curve; as a rule, active = well fitted curve in the direction sought with a large enough effect; inconclusive = small, poorly fitted or top-dose-only effect, or another doubt; inactive = no such curve, though single readings can be large; an effect the other way counts as inactive or inconclusive. Potency is read from the fitted curve at half-maximal effect.
SMILES,Cruzain noTriton,Cruzain inh Det
COc1ccc(C(NC(=O)c2ccc(-c3ccccc3)cc2)c2ccccc2)cc1 (configuration not stated),7.94µM*,4.7%
CCOc1ccc(CNC(=O)c2c(C)nn(-c3ccc(F)cc3)c2-n2cccc2)cc1,?,-3.4%
Cc1ccc(-c2nnn(CC(=O)NCC3CC3)n2)o1,-0.8%,1.3%
COc1ccc(C2CC(c3ccccc3)=NN2C(=O)COC(=O)c2cccnc2Cl)cc1 (configuration not stated),16.2%,-7.4%
CC(=O)c1c(C)oc2ccc(N(C(=O)Oc3ccccc3)S(=O)(=O)c3ccc(C(C)(C)C)cc3)cc12,-13.3%,6.2%
Oc1c(C=C2N=c3ccccc3=N2)sc(=S)n1-c1ccc(F)cc1,20µM*,-6.4%
CCOc1ccccc1CNC(=O)c1cc2oc3ccccc3c2n1CC,31.6µM*,-17.0%
Cc1ccc(-n2nc3c(c2NC(=O)/C=C\c2ccc4c(c2)OCO4)CSC3)cc1,31.6µM*,-4.3%
CC(=O)c1ccc(Sc2nnnn2-c2ccccc2)c([N+](=O)[O-])c1,0.9%,0.0%
CCCN(CCC)CCNC(=O)c1cc2c(=O)n(C)c3ccccc3c2n1C,?,15.8µM*
CCc1ccc(CNC(=O)c2ccc3c(c2)nc2n3CCOC2)cc1,63.1%,0.2%
COc1cccc(/C=N/NC(=O)c2ccc(-c3ccccc3)cc2)c1O,15.8µM*,1.0%
COc1ccc(N2CCN(Cc3cc(=O)oc4cc(-c5ccccc5)c(O)cc34)CC2)cc1,?,-0.4%
CCOC(=O)c1ccc(N2CCN(c3cc(Cl)ccc3C)CC2)c(NC(=O)Nc2ccc(OCC)cc2)c1,-0.9%,0.1%
O=C(COC(=O)c1cccs1)Nc1nc(-c2ccccc2)cs1,10µM*,-0.3%
CCOC(=O)c1ccccc1NC(=O)CCc1nc(-c2ccc(C)cc2)no1,5.0%,-5.3%
Cn1c(=O)n(C)c2cc(N3CCCCC3)c(NC(=O)c3c(F)cccc3F)cc21,8.1%,-8.1%
Cc1ccnc(SCC(=O)Nc2oc(-c3ccccc3)c(-c3ccccc3)c2C#N)n1,?,-1.0%
COc1cccc(/C=N/NC(=O)c2ccc(OCc3cccc(Br)c3)cc2)c1,?,0.3%
O=C(Cn1nc(-c2ccccc2)c2cnc3ccccc3c21)Nc1ccccc1,12.3%,-1.1%
CCC(Cc1ccccc1)NC(=O)Cn1ncc2c3ccccc3n(Cc3ccccc3)c2c1=O (configuration not stated),6.6%,-1.9%
Cc1ccc(NC(=O)CCC(=O)OCC(=O)c2ccc(-c3ccccc3)cc2)cc1,4.6%,-5.3%
COc1ccc(NC(=O)c2c(C)oc3ccc(O)c(CN4CCN(Cc5ccccc5)CC4)c23)cc1Cl,-21.5%,-8.2%
COC(=O)Cn1c(=NC(=O)c2ccc(Cl)s2)sc2cc(F)ccc21,25.1µM*,-9.3%
Cc1ccc(C(=O)NC(NC(=S)Nc2ccc(S(N)(=O)=O)cc2)C(Cl)(Cl)Cl)cc1 (configuration not stated),-4.4%,-16.9%
SMILES,Cruzain noTriton,Cruzain inh Det
COc1ccc(N2CCN(c3oc(-c4ccccc4C)nc3S(=O)(=O)c3ccccc3)CC2)cc1,12.6µM*,-4.3%
CCCC/C=C/C(NC(=O)c1ccc(-c2ccccc2)cc1)c1ccccc1 (configuration not stated),15.8µM*,5.5%
CC(C)(N)C(=O)N[C@@H]1C(=O)N2[C@@H]1SC(C)(C)[C@H]2C(=O)O,9.4%,1.3%
N#Cc1c(NC(=O)Cn2cnc3ccccc3c2=O)oc(-c2ccccc2)c1-c1ccccc1,25.1µM*,1.3%
COc1ccc(CNC(=O)CSc2nc(-c3ccccc3)cc(-c3cccs3)c2C#N)cc1,10µM*,3.6%
Clc1ss/c(=N\c2ccccn2)c1Cl,25.1µM*,1.0%
COc1cccc(/C=C/c2nc(C#N)c(NCCc3ccccc3)o2)c1,29.7%,-9.3%
FC(F)(F)c1ccc(C2[C@H]3CN(Cc4ccc(-c5ccccc5)cc4)[C@H](c4ccccc4)C34CC2(c2ccccc2)C4)cc1 (some centres not stated),12.6µM*,3.0%
Cc1c(/C=N/NC(=O)CNc2ccccc2)c2ccccn2c1C(=O)c1ccc(Cl)cc1,?,-4.1%
CCCCCCC(=O)N=Nc1c(O)[nH]c2ccc([N+](=O)[O-])cc12,25.1µM*,-2.7%
c1cncc(-c2nc(-c3ccc4c(c3)OCO4)cs2)c1,-7.8%,-12.4%
OCCCc1nc2ccccc2n1CCCCOc1ccccc1,-1.4%,-5.0%
COc1ccc(-n2cc(C(=O)N(C)c3cc(C)ccc3OC)c3ccccc3c2=O)cc1,-9.2%,-7.6%
O=C(OCc1ccccc1F)c1ccc(-c2nnn(Cc3ccccc3)n2)cc1,22.6%,5.7%
CCCC(=O)Nc1ccc(-c2ccc(NC(=O)CCC)cc2)cc1,12.6µM*,-0.7%
CCn1c2ccccc2c2nnc(SCC(=O)c3ccccc3)nc21,?,-3.0%
N#Cc1c(/N=C/c2ccccc2)oc(-c2ccccc2)c1-c1ccccc1,31.6µM*,-8.0%
CCOC(=O)c1cc(-c2ccccc2)sc1NC(=O)C(C)C,4.1%,-14.5%
O=C(Nc1ccc(N2CCOCC2)cc1)c1cc2ccccc2o1,-18.4%,-0.1%
CCc1nnc(NC(=O)CSc2nc(-c3ccccc3)cc(-c3ccc(F)cc3)c2C#N)s1,7.94µM*,3.4%
COc1ccc(CCn2c(C)cc(C(=O)CSc3nc(N)cc(=O)[nH]3)c2C)cc1,25.1µM*,0.3%
COc1cc(NC(=O)c2ccc(Cl)cc2Cl)ccc1-c1cc2ccccc2oc1=O,20µM*,1.0%
COc1ccc(S(=O)(=O)Nc2cccc(S(=O)(=O)N3CCCCCC3)c2)cc1,2.3%,-5.3%
CC(C)CNS(=O)(=O)c1cc(C(=O)OCC(=O)c2ccc3c(c2)OCCO3)c(Cl)cc1Cl,?,-1.6%
CCc1cccc(NCc2ccccc2-c2nnc(-c3ccccc3Cl)o2)c1,0.8%,-1.5%
SMILES,Cruzain noTriton,Cruzain inh Det
O=C(Nc1ccc(N2CCCCC2)cc1)c1ccccc1,-5.8%,-1.5%
N#C/C(=C/c1ccc(Oc2ccc([N+](=O)[O-])cn2)cc1)C(=O)N1CCOCC1,?,-5.3%
CCN(CC)c1ccc(S(=O)(=O)Nc2cc(Cl)ccc2Cl)cc1NC(=S)NC(=O)C1CCCC1,31.6µM*,-2.1%
COc1ccc(NC(=O)c2ccco2)cc1NC(=O)c1cccc(C)c1OC,-2.8%,-8.1%
O=C(O)CSc1nnnn1-c1ccc2c(c1)OCCO2,-4.8%,-7.7%
Cc1ccc(S(=O)(=O)Nc2ccc(S(=O)(=O)N3CCCC3)cc2)cc1,0.2%,-1.8%
CCOc1ccccc1CNC(=O)c1ccc2c(c1)sc1nc(-c3cccc(OC)c3)cn12,-8.1%,-2.8%
Cc1cc(C)nc(N/N=C/C=C/c2ccccc2)n1,-2.8%,-7.1%
Cc1ccc(C(=O)c2sc(Nc3ccccc3)c(C#N)c2N)cc1,7.7%,-5.2%
COc1ccc(CCNC(=O)Cn2nnc(-c3cccc(C(F)(F)F)c3)n2)cc1OC,0.8%,-0.8%
CCOC(=O)CCc1c(C)c2ccc(OCc3ccc([N+](=O)[O-])cc3)cc2oc1=O,10µM*,0.4%
CSCCC(NC(=O)C12CC3CC(CC(C3)C1)C2)C(=O)OCC(=O)c1ccc(C)cc1 (configuration not stated),14.1%,-1.7%
O[C@H](C[C@@H]1CCCCN1)c1ccc2c(c1)oc1ccccc12,9.5%,2.3%
Cc1ccccc1NC(=O)CSc1nc(-c2ccco2)nc2cc(=O)[nH]n12,14.8%,-5.0%
Cc1cccc2cc(C#N)c(SCC(=O)NCc3cccs3)nc12,6.31µM*,-2.5%
